DT40 TDP1 CPT = DT40-hTDP1 cell growth loss with CPT; chicken DT40 Tdp1-/-;hTDP1 cells + 20 nM CPT, ATP luminescence, 48 h; Potency, µM (top dose mostly 46.2 µM), without a hit: at the top dose activity change, negative = growth inhibition, usual class: inhibitors; 420,000 tested, 12% active; AID 686979; note: potency is the fitted concentration of half-maximal effect; nearly all actives have a fitted effect of over 55% in size
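Chicken DT40 Tdp1-/- cells stably complemented with human TDP1 were seeded at 400 cells/well in medium containing 20 nM camptothecin, exposed to pin-transferred compounds, and grown at 37 °C for at least 48 hr. Viability was read as ATP luminescence.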
TDP1 cell noCPT = qHTS for Inhibitors of human tyrosyl-DNA phosphodiesterase 1 (TDP1): qHTS in cells in absence of CPT | DT40 Tdp1-/- hTDP1 cells, no CPT, ATP luminescence, 48 h | Potency, µM (titrated, usually from 46.2 µM), for inactives: top-dose activity change, negative = growth inhibition, usual class: inhibitors | 420,000 tested, 15% active; note: potency is the fitted concentration of half-maximal effect; nearly all actives have a fitted effect of over 55% in size
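A cellular qHTS used chicken DT40 cells lacking endogenous Tdp1 but carrying stably transfected human TDP1. Compounds were applied without camptothecin, and cell growth kinetics were judged by ATP-dependent luminescence after ≥48 hr.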
HT1080-NT tox = kills 2HG-producing HT-1080-NT fibrosarcoma cells | HT-1080-NT fibrosarcoma viability, CellTiter-Glo ATP luminescence, 48 h | Potency, µM (series often up to 46.1 µM), for inactives: at the top dose activity, negative = less viability, actives largely listed as cytotoxic | 360,000 tested, 1.6% active | AID 686970;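 note: NT is the 2HG producing partner of a matched IDH1 knockdown line; potency is the fitted concentration of half-maximal effect; 0% = DMSO-treated cells and -100% = media-only wells without cells; nearly all actives have a fitted effect of over 55% in size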
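Viability of the 2HG-overproducing fibrosarcoma line after 48 hours of compound exposure at 37 degrees C was determined by luminescence with CellTiter-Glo, and concentration-effect curves were then fitted and categorized.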
HT1080 IDH1KD tx = kills HT-1080 cells with IDH1 knockdown; Potency, µM (titrated, usually from 46.1 µM), for inactives: top-dose activity, negative = toxicity, actives largely listed as cytotoxic; 360,000 tested, 2% active; HT-1080 IDH1 knockdown viability, ATP luminescence, 48 h;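 note: potency is the fitted concentration of half-maximal effect; 0% = DMSO wells and -100% = cell-free medium wells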
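IDH1KD HT-1080 cells, 750/well, RPMI + 5% FBS; compound pinned after 2 h settling; 48 h, 37 °C; CellTiter-Glo luminescence; % activity normalised to DMSO and no-cell wells; curves fitted, classed by r2 and efficacy.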
IL1B secr inh = blocks inflammasome-driven IL-1 beta release | THP-1 LPS/ATP IL-1B secretion, AlphaLISA, 16 h; active compounds read low | activity change, % at 57.5 µM | 360,000 tested, 4.7% active | AID 743279; in the data active = activity change below about -50%; inconclusive = mostly about -30% to -49%
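Secreted IL-1B measured by AlphaLISA bead assay after 16 h compound exposure of THP-1 cells; compounds (final up to 57.5 uM) added 1 h before LPS (250 ng/mL) and ATP (1.25 mM) stimulation; lower signal means less secretion.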
Numbers without * were called inactive; ? = inconclusive; · = no result shown; [ ] = another dose, or the depositor's remark. An excerpt weighted towards active compounds, which were near 19% of everything screened. Unless noted, calls come from the whole dose curve; as a rule, active = well fitted curve in the direction sought with a large enough effect; inconclusive = small, poorly fitted or top-dose-only effect, or another doubt; inactive = no such curve, though single readings can be large; an effect the other way counts as inactive or inconclusive. Unless noted, % is set by controls: 0 for no effect and ±100 for the full control effect.

SMILES	DT40 TDP1 CPT	TDP1 cell noCPT	HT1080-NT tox	HT1080 IDH1KD tx	IL1B secr inh
COc1ccc(OC)c(Nc2ncnc3c2nc2n3CCCC2)c1	9.2µM*	?	·	·	·
O=C(O)c1ccc(NC(=S)NC(=O)c2cccc(COc3ccccc3)c2)cc1	-26.4%	3.3%	-3.1%	-7.6%	-54.5*
O=C(CCCN1C(=O)/C(=C/c2ccccc2Cl)SC1=S)NNC(=O)c1ccccc1Cl	?	20.6µM*	?	?	19.0
Cc1cccc(NS(=O)(=O)c2ccc(NC(=O)N3CCCC3)cc2)c1	-10.8%	-10.2%	·	·	·
CCOc1ccc(CN(C)Cc2cc(=O)oc3c(C)c(C)ccc23)cc1OC	10.3µM*	8.2µM*	?	?	27.2
N#Cc1ccc(S(=O)(=O)N2CCCCC2c2cc(C(=O)Nc3cccc4c3CCCC4)no2)cc1 (configuration not stated)	?	?	2.7%	2.5%	6.7
O=C(NN=Cc1ccccc1OC(F)F)c1cccc(S(=O)(=O)N2CCCC2)c1	-7.2%	-13.4%	0.0%	2.6%	9.7
CCOc1cc(/C=N/N=C(\N)c2nonc2N)cc(Br)c1OCc1cccc2ccccc12	23.1µM*	13µM*	23.1µM*	18.4µM*	3.2
Cn1cccc1C(=O)OCC(=O)N1CCc2ccccc2C1	0.0%	-2.9%	16.4%	-0.5%	?
O=C(NC1(Cc2ccccc2)CCN(Cc2ccc(-c3ccccc3)cc2)C1=O)c1ccccc1 (configuration not stated)	20.6µM*	23.1µM*	?	?	-9.7
Cc1ccc(CN2CCC(c3cc(-c4ccc(Cl)cc4)n[nH]3)CC2)cc1	16.4µM*	14.6µM*	-0.3%	?	-96.9*
O=C(/C=C/c1ccccc1)NC(NC(=S)Nc1ccc(C(=O)O)cc1)C(Cl)(Cl)Cl (configuration not stated)	-5.5%	-7.3%	10.8%	5.0%	13.8
COC(=O)c1cc(=O)c2c(ccc3oc(=O)ccc32)[nH]1	-25.1%	-5.1%	14.2%	1.1%	7.0
C=CCC1(CC=C)CCCN1C(=O)c1cc(COc2ccc(F)c(F)c2)on1	18.4µM*	?	-5.5%	-23.7%	-8.4
CCn1c(N2CCN(S(=O)(=O)c3ccc(Cl)cc3)CC2)nc2ccccc21	14.6µM*	14.6µM*	-27.2%	?	-86.6*
CCOC(=O)c1cc(-c2ccccc2)nc2nc(N(CC)CC)sc12	-2.7%	?	?	-19.5%	-53.9*
COC(=O)C1=C(N)Oc2cc(C)n(Cc3ccccc3)c(=O)c2C1c1ccccc1 (configuration not stated)	-7.8%	6.8%	-1.0%	-6.1%	-29.3
Cc1c(NC(=O)c2cc(-c3cccs3)nc3ccccc23)c(=O)n(-c2ccccc2)n1C	?	20.6µM*	-16.4%	-27.2%	-89.4*
CCC[N+](CC#Cc1ccccc1)(CCC)CC(=O)OC	?	4.3%	11.5%	14.8%	28.0
CC(=O)CSc1ccc(-c2nc3ccccc3[nH]2)cn1	10.3µM*	8.2µM*	?	9.2µM*	-58.4*
C/C(=N/Nc1nc(-c2ccccc2)cc(-c2ccc(F)cc2)n1)c1cccc(N)c1	?	?	?	?	-61.0*
COC(=O)c1c(OCc2cccnc2)cc(=O)n2c1CCN(C(=O)c1c3c(nn1C)CCCC3)CC2	-2.4%	-11.3%	·	·	·
CCn1c2ccccc2c2cc(NC(=O)COc3ccc(C)c(C)c3)ccc21	-15.2%	2.1%	·	·	·
COc1ccc(-n2c(C)c(C(C)=O)c3cc(OC(C)=O)ccc32)cc1	5.17µM*	7.31µM*	3.4%	3.4%	35.0
COc1cc(C(C)=O)ccc1COc1ccc(C(=O)OC(C)C(=O)NC(N)=O)cc1OC (configuration not stated)	?	?	27.9%	15.9%	26.8
SMILES	DT40 TDP1 CPT	TDP1 cell noCPT	HT1080-NT tox	HT1080 IDH1KD tx	IL1B secr inh
O=S(=O)(c1ccc2c(c1)OCCO2)N1CCN(CCc2ccccc2)CC1	-28.9%	-13.2%	·	·	·
CSCCC(C(=O)Nc1c(C)cccc1C)N(C)CCc1ccccc1 (configuration not stated)	18.4µM*	16.4µM*	-18.4%	-22.5%	-2.5
Cc1cccc(C(=O)N2CCc3cc(-c4nc(NC(=O)CN5CCCC5)sc4C)ccc32)c1	?	?	?	?	-10.4
CC(C)(C)c1ccc(-c2nc(SCC(=O)Nc3ccc(Cl)cc3)[nH]c(=O)c2C#N)cc1	-23.8%	-4.8%	·	·	·
COC(=O)NC(=S)Nc1ccc(Oc2ccc(Cl)cc2)c(Cl)c1	?	?	?	-22.4%	27.2
CCn1c2ccccc2c2cc(NC(=O)c3ccc([N+](=O)[O-])cc3)ccc21	-4.5%	?	-10.6%	-17.4%	-9.3
O=[N+]([O-])c1ccc(N2CCCCC2)s1	-21.6%	-15.0%	4.9%	5.8%	-15.3
O=C(Nc1ccc(Br)cn1)c1cccc2c1-c1ccccc1C2=O	4.11µM*	3.26µM*	-4.5%	-0.7%	43.1
O=C(CCCn1c(=O)c2sccc2n(Cc2ccc(F)cc2Cl)c1=O)NCc1ccc2c(c1)OCO2	-4.4%	-29.7%	·	·	·
Cc1ccc(N2CCN(CCCN3C(=O)C4CCCN4C3=O)CC2)cc1 (configuration not stated)	-25.0%	-1.3%	0.3%	-0.2%	0.4
COc1ccc(N2CC(C(=O)N3CCc4ccccc43)CC2=O)cc1 (configuration not stated)	1.3%	-7.8%	3.1%	3.7%	8.4
CC12CCC(=O)C=C1CCC1C2CCC2(C)C1CC1C3C(=O)N(Cc4ccccc4)C(=O)C3CC(=O)C12 (configuration not stated)	23.1µM*	25.9µM*	4.4%	11.6%	-12.5
CC(C)(C)N(Cc1ccccc1)C(=O)COC(=O)c1cccc([N+](=O)[O-])c1	-26.8%	?	5.4%	11.6%	40.9
COc1cc(/C=C/C(=O)NCCc2ccc(S(N)(=O)=O)cc2)ccc1OCC#N	18.4µM*	-28.9%	7.3%	8.1%	10.1
CCC(C)NC(=O)CN1C(=O)NC2(CCc3ccccc3C2)C1=O (configuration not stated)	16.2%	?	9.5%	18.9%	0.0
CC(Sc1n[nH]c(N)n1)C(=O)NC1CCCCC1C (configuration not stated)	-14.7%	8.8%	19.5%	5.9%	9.5
COc1ccc(S(=O)(=O)Nc2ccc3c(c2)CCC3)cc1	?	?	?	?	-187.2*
COc1ccc(-c2cc(C(=O)Nc3cc(OC)c(OC)c(OC)c3)[nH]n2)c(C)c1	23.1µM*	11.6µM*	?	14.7%	-22.5
CCOC(=O)Cc1csc(NC(=O)Nc2cccc(Cl)c2)n1	?	?	-12.4%	?	0.0
C=CCn1c(SCC(=O)Nc2ccc(Br)cc2)nc(O)c(CC)c1=O	-1.3%	19.1%	-16.9%	-22.1%	34.1
